Results as given in PubChem BioAssay (Tox21).
Inconclusive results are not listed. Values without a mark were called inactive. Activity calls are given as the source filed them. Calls come from the whole dose curve; as a rule, active = well fitted cell-killing curve with a large enough effect in the repeat runs; inconclusive = weak or mixed curves, or effect the other way; inactive = no such curve, though single readings can be large or run the other way.
% is set by controls: 0 for no effect and ±100 for the full control effect; potency is the fitted concentration of half-maximal effect.

Experiment: qHTS assay to identify small molecule agonists of the estrogen receptor alpha (ER-alpha) signaling pathway in the presence of an antagonist - cell viability counter screen (AID 1259386);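 note: cells exposed to compounds for 22 h at 37 °C before the viability read; nearly all actives have a fitted effect of over 30% in size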
Conditions: VM7Luc4E2 viability, CellTiter-Fluor fluorescence, 22 h; series mostly up to 92.4 µM; activity change, negative = cytotoxicity: at the top concentration
Text: National Center for Advancing Translational Sciences [NCATS]
NIH Chemical Genomics Center [NCGC]
U.S. Environmental Protection Agency [EPA]
National Institutes of Environmental Health Sciences [NIEHS]
National Toxicology Program [NTP]
U.S. Food and Drug Administration [FDA]
Estrogen receptor (ER), a member of nuclear hormone receptor plays an important role in development, metabolic homeostasis and reproduction. Two subtypes of ER, ER-alpha and ER-beta, have similar expression patterns with some uniqueness in both types. Endocrine disrupting chemicals (EDCs) and their interactions with steroid hormone receptors like ER causes disruption of normal endocrine function. Therefore, it is important to understand the effect of environmental chemicals in ER signaling pathway. For identifying ER agonists, VM7Luc4E2 cell line has been used in the current assay.
VM7Luc4E2 cell line (provided by Denison MS, University of California) endogenously expresses full-length ER-alpha and is stably transfected with a plasmid containing four estrogen responsive elements (ERE) upstream of a luciferase reporter gene. This current screening for measuring luciferase reporter gene activity using VM7Luc4E2 cells against Tox21 10K library collection is a confirmation study on agonist mode screening in presence of ER-antagonist (ICI-182,780) at 10.0nM final concentration. The cytotoxicity of the compounds was tested in parallel by measuring the cell viability using CellTiter-Fluor assay system (Promega, Madison, WI) in the same wells.
Tox21 Assay Protocol Summary:
VM7Luc4E2 cells were cultured in phenol red free assay medium containing 10% charcoal stripped FBS for 5 days prior to the assay. The cells were dispensed at 4,000 cells in 4uL of assay medium per well into white wall/solid-bottom 1536-well plates (Corning Life Sciences, Corning, NY) using a Multidrop Combi (Thermo Fisher Scientific Inc., Waltham, MA) dispenser. After the assay plates were incubated at 37C and 5% CO2 for 24hr, 1uL of 10.0nM (final concentration) ICI-182,780 or assay buffer was added using two separate tips of Flying Reagent Dispenser (FRD, Aurora Discovery, San Diego, CA). Then 23nL of compounds dissolved in DMSO at 15 concentrations and positive controls or DMSO only was transferred to the assay plates by a Pintool station (Wako, San Diego, CA). The assay plates were incubated at 37C and 5% CO2 for 22hr. After 21hr incubation at 37C, 1uL/well CellTiter-Fluor reagent (Promega Corporation, Madison, WI) was added to each well using FRD and after 1hr incubation at 37C and 5% CO2, the fluorescence signal was measured on ViewLux plate reader (PerkinElmer, Shelton, CT).
With `CCOC(=O)c1ncn2c1CN(C)C(=O)c1cc(F)ccc1-2` the “activity change, negative = cytotoxicity” value was 4.24% [at 42.5 µM]. With `CCCCCOC(=O)CCC` the “activity change, negative = cytotoxicity” value was -3.23%. In the case of `CCOC(=O)c1ccc(OC(=O)CCCCCN=C(N)N)cc1`, the “activity change, negative = cytotoxicity” value is reported as 3.08% [at 42.5 µM]. With `COc1ccc(OC)c(Cl)c1` the “activity change, negative = cytotoxicity” value was 0.694%. For `CCCCCCCCCCCCCC`, the “activity change, negative = cytotoxicity” value was 0.819%. With `CC(C)=O` the “activity change, negative = cytotoxicity” value was -3.38%. With `CC(CC=O)CCCC(C)(C)O` (stereo not given) the “activity change, negative = cytotoxicity” value was 5.72%. In the case of `CCCC/C=C/C=C\C=O`, the “activity change, negative = cytotoxicity” value is reported as -15.5%. For `C[Si](C)(C)C`, the “activity change, negative = cytotoxicity” value was -7.14%. With `ClCCCl` the “activity change, negative = cytotoxicity” value was -10.6%. `Oc1cn2c(n1)Nc1ccc(Cl)c(Cl)c1C2` showed an activity change, negative = cytotoxicity of 5.64% [at 19 µM]. In the case of `CCCCCCCCSCC`, the “activity change, negative = cytotoxicity” value is reported as 1.01%. With `O=C(O)c1cc(Br)c(O)c(Br)c1` the “activity change, negative = cytotoxicity” value was -2.08%. For `CCOC(=O)/C=C/c1ccccc1`, the “activity change, negative = cytotoxicity” value was -5.93%. For `Cc1cccc2nccnc12`, the “activity change, negative = cytotoxicity” value was -3.64%. For `CC(=O)/C=C/C1C(C)=CCC(C)C1(C)C` (stereo not given), the “activity change, negative = cytotoxicity” value was -1.02%. In the case of `C#CC(C)N(C)C(=O)Nc1ccc(Cl)cc1` (stereo not given), the “activity change, negative = cytotoxicity” value is reported as -7.28%. In the case of `CC(=O)Nc1cccc(C)c1`, the “activity change, negative = cytotoxicity” value is reported as -7.83%. In the case of `C[C@H](N)[C@H](O)c1cccc(O)c1`, the “activity change, negative = cytotoxicity” value is reported as 2.69% [at 42.5 µM]. For `CCCCCCOC(=O)CC`, the “activity change, negative = cytotoxicity” value was 0.935%. For `CC(=O)Nc1ccc(S(=O)(=O)Nc2ccc([N+](=O)[O-])cc2)cc1`, the Potency was 23.7 µM (active). With `C=C(C)C(=O)OCCNC(C)(C)C` the “activity change, negative = cytotoxicity” value was -0.114%. For `O=C(CCNNC(=O)c1ccncc1)NCc1ccccc1`, the “activity change, negative = cytotoxicity” value was -3.23% [at 42.5 µM]. With `CC(C)CC(=O)O` the “activity change, negative = cytotoxicity” value was -0.0396%. For `COc1cc(C(=S)N2CCOCC2)cc(OC)c1OC`, the “activity change, negative = cytotoxicity” value was 2.64% [at 42.5 µM]. In the case of `CC(COC(C)(C)C)OCCCO` (stereo not given), the “activity change, negative = cytotoxicity” value is reported as -2.5%. In the case of `C=C1CC/C=C(\C)CC[C@@H]2[C@@H]1CC2(C)C`, the “activity change, negative = cytotoxicity” value is reported as 8.92%. With `C=CC(OCC)OCC` the “activity change, negative = cytotoxicity” value was 2.05%. In the case of `CCCCCCOc1ccccc1C(N)=O`, the “activity change, negative = cytotoxicity” value is reported as -11.8% [at 42.5 µM]. With `O=C1c2ccccc2C(=O)c2cc(S(=O)(=O)O)ccc21` the “activity change, negative = cytotoxicity” value was -0.728%. With `Cc1ccc2ccc(Cl)cc2n1` the “activity change, negative = cytotoxicity” value was 1.09% [at 42.5 µM]. For `C=CCCCCCCCCCCCC`, the “activity change, negative = cytotoxicity” value was 3.68%. With `COc1ccc2c(c1)C(=O)N(CCc1ccc(S(=O)(=O)NC(=O)NC3CCCCC3)cc1)C(=O)C2(C)C` the “activity change, negative = cytotoxicity” value was 3.54% [at 42.5 µM]. In the case of `CC(C)CCCCOC(=O)c1ccccc1C(=O)OCCCCC(C)C`, the “activity change, negative = cytotoxicity” value is reported as 2.24%. For `On1nnc2ccccc21`, the “activity change, negative = cytotoxicity” value was 1.32%. For `OCCC(F)(F)C(F)(F)C(F)(F)C(F)(F)C(F)(F)C(F)(F)C(F)(F)C(F)(F)F`, the “activity change, negative = cytotoxicity” value was 8.72%. In the case of `O=C(NCCc1c[nH]c2ccccc12)c1cccnc1`, the “activity change, negative = cytotoxicity” value is reported as 0.418% [at 42.5 µM]. With `CC(=O)OC(C)OC(=O)C(C)c1ccc(-c2ccccc2)c(F)c1` (stereo not given) the “activity change, negative = cytotoxicity” value was 1.58% [at 42.5 µM]. In the case of `C=COCCOCCOCCOC=C`, the “activity change, negative = cytotoxicity” value is reported as 0.0825%. With `CCCC/C=C\CCCCCCCCCC=O` the “activity change, negative = cytotoxicity” value was 0.0306%.
